Our source for the outcome and AC50 values is PubChem BioAssay (EPA / NIEHS).

Calls of active or inactive are those of the source. The calls were made as follows: active = hit-call score of the fitted dose curve at least 0.9, where 1 is the maximum; inactive = score below 0.9.

Holding throughout (details): mRNA level, 48 h; actives raise or lower the signal
Read-out in experiment [1]: Interleukin 6 (IL6), IL6 (gene 3569)
As to the kind of experiment: LTEA_HepaRG_IL6: Life Technologies and Expression Analysis (LTEA) Assay for Interleukin 6 (IL6) using HepaRG (AID 2283509). Put shortly: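 Differentiated human HepaRG cells, plated 48 h then switched to serum-free induction medium, were exposed in duplicate for 48 h to eight half-log concentrations up to 100 uM in 0.5% DMSO. IL6 mRNA measured by qRT-PCR, normalized to ACTB/GAPDH/POLR2A.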

Read-out in experiment [2]: Interleukin 6 Receptor (IL6R), IL6R (gene 3570)
The experiment is described as follows: LTEA_HepaRG_IL6R: Life Technologies and Expression Analysis (LTEA) Assay for Interleukin 6 Receptor (IL6R) using HepaRG (AID 2283510).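 As to AC50: TaqMan qRT-PCR signal normalized to ACTB GAPDH and POLR2A housekeeping genes.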 Put shortly:
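Readout is IL6R transcript level by TaqMan qRT-PCR, normalized to three housekeeping genes and fitted bidirectionally against 0.5% DMSO controls. Human HepaRG cells received chemicals for 48 h in serum-free induction medium, highest concentration 100 uM.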

Read-out in experiment [3]: Potassium channel subfamily K member 1 (KCNK1), KCNK1 (gene 3775)
As to the kind of experiment: LTEA_HepaRG_KCNK1: Life Technologies and Expression Analysis (LTEA) Assay for Potassium channel subfamily K member 1 (KCNK1) using HepaRG (AID 2283511). Put shortly: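 Differentiated human HepaRG cells in serum-free induction medium were exposed in duplicate for 48 h to 8 half-log concentrations up to 100 uM in 0.5% DMSO. KCNK1 mRNA was measured by TaqMan qRT-PCR, normalized to ACTB, GAPDH and POLR2A, and fitted bidirectionally versus DMSO.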

Read-out in experiment [4]: Keratin 19 (KRT19), KRT19 (gene 3880)
The experiment is described as follows: LTEA_HepaRG_KRT19: Life Technologies and Expression Analysis (LTEA) Assay for Keratin 19 (KRT19) using HepaRG (AID 2283512). Put shortly:
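Gene-expression endpoint in the human liver line HepaRG after 48 h exposure to up to 100 uM test chemical with 0.5% DMSO vehicle; KRT19 mRNA by qRT-PCR, analyzed bidirectionally versus DMSO.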

Read-out in experiment [5]: JUN Transcription Factor, JUN (gene 3725)
The experiment is described as follows: LTEA_HepaRG_JUN: Life Technologies and Expression Analysis (LTEA) Assay for JUN Transcription Factor using HepaRG (AID 2283513). The procedure, abridged: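 Cells plated 48 h, medium switched to serum-free induction medium, then dosed 48 h (100 uM top, half-log dilutions, 0.5% DMSO). RNA isolated; JUN measured by qRT-PCR against three housekeeping genes; gain or loss fitted relative to DMSO.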

Read-out in experiment [6]: Lipase C (LIPC), LIPC (gene 3990)
The experiment is described as follows: LTEA_HepaRG_LIPC: Life Technologies and Expression Analysis (LTEA) Assay for Lipase C (LIPC) using HepaRG (AID 2283514). The procedure, abridged:
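Differentiated human HepaRG cells in serum-free induction medium were exposed in duplicate for 48 h to eight concentrations (top 100 uM, half-log steps, 0.5% DMSO). LIPC mRNA was quantified by TaqMan qRT-PCR, normalized to ACTB, GAPDH and POLR2A, with bidirectional fitting versus DMSO.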

Read-out in experiment [7]: Lipoprotein lipase (LPL), LPL (gene 4023)
The experiment is described as follows: LTEA_HepaRG_LPL: Life Technologies and Expression Analysis (LTEA) Assay for Lipoprotein lipase (LPL) using HepaRG (AID 2283515). The procedure, abridged:
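Differentiated human HepaRG cells in serum-free induction medium were exposed in duplicate for 48 h to eight half-log concentrations (top 100 uM) in 0.5% DMSO. LPL mRNA was quantified by TaqMan qRT-PCR, normalized to ACTB, GAPDH and POLR2A.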

Read-out in experiment [8]: MicroRNA 122 (MIR122), gene 406906
As to the kind of experiment: LTEA_HepaRG_MIR122: Life Technologies and Expression Analysis (LTEA) Assay for MicroRNA 122 (MIR122) using HepaRG (AID 2283516). Also: the transcript read is the microRNA miR-122. Put shortly:
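HepaRG plated 48 h, switched to serum-free induction medium, then treated in duplicate for 48 h (100 uM top, half-log steps, 0.5% DMSO vehicle). RNA isolated, qRT-PCR performed, concentration-response fitted both directions relative to DMSO.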

Read-out in experiment [9]: matrix metalloproteinase-10 (MMP10), MMP10 (gene 4319)
As to the kind of experiment: LTEA_HepaRG_MMP10: Life Technologies and Expression Analysis (LTEA) Assay for matrix metalloproteinase-10 (MMP10) using HepaRG (AID 2283517). Put shortly:
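HepaRG, collagen I, ~100,000 cells/well; serum-free induction medium; 48 h exposure, duplicate, 8-pt half-log to 100 uM, 0.5% DMSO. Readout: TaqMan qRT-PCR, normalized to ACTB/GAPDH/POLR2A; bidirectional fit vs DMSO.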

Read-out in the next experiment: MYC, MYC (gene 4609)
The experiment is described as follows: LTEA_HepaRG_MYC: Life Technologies and Expression Analysis (LTEA) Assay for MYC using HepaRG (AID 2283518). Put shortly:
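Cells are thawed, plated and cultured 48 h, then treated for 48 h with test chemicals (eight half-log concentrations from 100 uM, 0.5% DMSO vehicle). RNA is isolated and MYC expression quantified by qRT-PCR against three housekeeping genes.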

Read-out in experiment [10]: matrix metalloproteinase-3 (MMP3), MMP3 (gene 4314)
As to the kind of experiment: LTEA_HepaRG_MMP3: Life Technologies and Expression Analysis (LTEA) Assay for matrix metalloproteinase-3 (MMP3) using HepaRG (AID 2283519). The procedure, abridged:
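Differentiated human HepaRG cells, plated 48 h on collagen I, were exposed in duplicate for 48 h in serum-free induction medium to eight half-log concentrations up to 100 uM in 0.5% DMSO. MMP3 mRNA was quantified by TaqMan qRT-PCR, normalised to ACTB, GAPDH and POLR2A.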

Read-out in experiment [11]: Paternally Expressed 10 (PEG10), PEG10 (gene 23089)
As to the kind of experiment: LTEA_HepaRG_PEG10: Life Technologies and Expression Analysis (LTEA) Assay for Paternally Expressed 10 (PEG10) using HepaRG (AID 2283520). Put shortly: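 HepaRG, 48 h post-plating → serum-free induction medium → 48 h chemical exposure (duplicate, 8-pt, max 100 uM, half-log, 0.5% DMSO) → lysis in RLT → TaqMan qRT-PCR for PEG10, ACTB/GAPDH/POLR2A normalisation.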

Read-out in experiment [12]: Nuclear factor NF-kappa-B p105 subunit (Homo sapiens) (UniProt P19838)
As to the kind of experiment: LTEA_HepaRG_NFKB1: Life Technologies and Expression Analysis (LTEA) Assay for Nuclear Factor Kappa B Subunit 1 (NFKB1) using HepaRG (AID 2283521).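 As to outcome: TaqMan qRT-PCR transcript normalised to ACTB GAPDH and POLR2A housekeeping genes.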 Put shortly:
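Human HepaRG cells receive eight half-log concentrations, highest 100 uM, for 48 h. NFKB1 expression is then quantified by qRT-PCR and analysed for up- or down-regulation relative to 0.5% DMSO vehicle.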

Read-out in experiment [13]: Protein phosphatase 2A (PPP2R4), PTPA (gene 5524)
As to the kind of experiment: LTEA_HepaRG_PPP2R4: Life Technologies and Expression Analysis (LTEA) Assay for Protein phosphatase 2A (PPP2R4) using HepaRG (AID 2283522). The procedure, abridged:
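Readout is PPP2R4 transcript level by microfluidic qRT-PCR after 48 h chemical treatment of human HepaRG liver cells. Concentrations spanned 100 uM downward in half-log steps; gain or loss of signal was fitted relative to DMSO.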

Read-out in experiment [14]: Phosphatase and tensin (PTEN), PTEN (gene 5728)
As to the kind of experiment: LTEA_HepaRG_PTEN: Life Technologies and Expression Analysis (LTEA) Assay for Phosphatase and tensin (PTEN) using HepaRG (AID 2283523). Put shortly:
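Differentiated human HepaRG cells, plated 48 h then switched to serum-free induction medium, were exposed in duplicate for 48 h to eight half-log concentrations up to 100 uM in 0.5% DMSO. PTEN mRNA measured by TaqMan qRT-PCR, normalized to ACTB/GAPDH/POLR2A, bidirectional fit versus DMSO.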

Read-out in experiment [15]: Pyruvate Dehydrogenase Kinase 4 (PDK4), PDK4 (gene 5166)
The experiment is described as follows: LTEA_HepaRG_PDK4: Life Technologies and Expression Analysis (LTEA) Assay for Pyruvate Dehydrogenase Kinase 4 (PDK4) using HepaRG (AID 2283525). Put shortly:
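Differentiated human HepaRG cells, pre-cultured 48 h, were exposed in duplicate for 48 h in serum-free induction medium to eight half-log concentrations up to 100 uM in 0.5% DMSO. PDK4 mRNA was quantified by qRT-PCR, normalized to ACTB, GAPDH and POLR2A, bidirectional fitting versus DMSO.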

Read-out in experiment [16]: NAD(P)H dehydrogenase [quinone] 1 (NQO1), NQO1 (gene 1728)
As to the kind of experiment: LTEA_HepaRG_NQO1: Life Technologies and Expression Analysis (LTEA) Assay for NAD(P)H dehydrogenase [quinone] 1 (NQO1) using HepaRG (AID 2283526). Put shortly:
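HepaRG, 48 h post-plating → serum-free induction medium → test chemical 48 h (duplicate, 100 uM top, half-log x8, 0.5% DMSO) → RNA isolation → qRT-PCR, ACTB/GAPDH/POLR2A normalization; bidirectional curve fit vs DMSO baseline.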

Read-out in experiment [17]: Nuclear factor erythroid 2-related factor 2 (Homo sapiens) (UniProt Q16236)
The experiment is described as follows: LTEA_HepaRG_NFE2L2: Life Technologies and Expression Analysis (LTEA) Assay for Nuclear factor erythroid 2-related factor 2 (NFE2L2) Transcription Factor using HepaRG (AID 2283527).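 As to outcome: TaqMan qRT-PCR transcript level normalised to ACTB GAPDH and POLR2A housekeeping genes.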 The procedure, abridged: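 Differentiated human HepaRG cells in serum-free induction medium were exposed for 48 h to eight concentrations (top 100 uM, half-log dilutions, 0.5% DMSO), in duplicate. NFE2L2 mRNA was quantified by TaqMan qRT-PCR, normalized to ACTB, GAPDH and POLR2A, with bidirectional fitting versus DMSO.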

Read-out in experiment [18]: succinate dehydrogenase complex iron sulfur subunit B (SDHB), SDHB (gene 6390)
The experiment is described as follows: LTEA_HepaRG_SDHB: Life Technologies and Expression Analysis (LTEA) Assay for succinate dehydrogenase complex iron sulfur subunit B (SDHB) using HepaRG (AID 2283528). The procedure, abridged: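 A human HepaRG culture in serum-free induction medium received test chemicals for 48 h over an eight-point range capped at 100 uM. SDHB expression change was quantified by qRT-PCR.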

Nuclear factor erythroid 2-related factor 2 (Homo sapiens), sequence (Q16236 whole entry, looked up): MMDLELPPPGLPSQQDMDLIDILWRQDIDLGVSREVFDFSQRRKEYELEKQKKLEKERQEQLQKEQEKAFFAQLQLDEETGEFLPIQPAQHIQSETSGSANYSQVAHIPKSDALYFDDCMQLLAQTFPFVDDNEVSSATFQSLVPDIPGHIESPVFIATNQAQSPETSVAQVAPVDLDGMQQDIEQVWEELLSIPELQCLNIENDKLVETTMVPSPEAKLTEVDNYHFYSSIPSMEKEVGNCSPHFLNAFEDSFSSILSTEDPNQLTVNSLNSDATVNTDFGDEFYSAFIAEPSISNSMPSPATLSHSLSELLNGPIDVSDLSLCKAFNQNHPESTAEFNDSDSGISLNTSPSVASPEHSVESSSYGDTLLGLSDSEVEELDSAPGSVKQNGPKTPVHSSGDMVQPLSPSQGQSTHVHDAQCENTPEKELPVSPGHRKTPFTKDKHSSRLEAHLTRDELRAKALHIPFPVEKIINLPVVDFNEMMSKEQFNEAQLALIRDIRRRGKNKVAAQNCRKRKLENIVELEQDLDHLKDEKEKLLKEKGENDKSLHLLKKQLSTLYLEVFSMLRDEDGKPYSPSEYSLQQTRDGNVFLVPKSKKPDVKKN
Nuclear factor NF-kappa-B p105 subunit (Homo sapiens), sequence (P19838 whole entry, looked up): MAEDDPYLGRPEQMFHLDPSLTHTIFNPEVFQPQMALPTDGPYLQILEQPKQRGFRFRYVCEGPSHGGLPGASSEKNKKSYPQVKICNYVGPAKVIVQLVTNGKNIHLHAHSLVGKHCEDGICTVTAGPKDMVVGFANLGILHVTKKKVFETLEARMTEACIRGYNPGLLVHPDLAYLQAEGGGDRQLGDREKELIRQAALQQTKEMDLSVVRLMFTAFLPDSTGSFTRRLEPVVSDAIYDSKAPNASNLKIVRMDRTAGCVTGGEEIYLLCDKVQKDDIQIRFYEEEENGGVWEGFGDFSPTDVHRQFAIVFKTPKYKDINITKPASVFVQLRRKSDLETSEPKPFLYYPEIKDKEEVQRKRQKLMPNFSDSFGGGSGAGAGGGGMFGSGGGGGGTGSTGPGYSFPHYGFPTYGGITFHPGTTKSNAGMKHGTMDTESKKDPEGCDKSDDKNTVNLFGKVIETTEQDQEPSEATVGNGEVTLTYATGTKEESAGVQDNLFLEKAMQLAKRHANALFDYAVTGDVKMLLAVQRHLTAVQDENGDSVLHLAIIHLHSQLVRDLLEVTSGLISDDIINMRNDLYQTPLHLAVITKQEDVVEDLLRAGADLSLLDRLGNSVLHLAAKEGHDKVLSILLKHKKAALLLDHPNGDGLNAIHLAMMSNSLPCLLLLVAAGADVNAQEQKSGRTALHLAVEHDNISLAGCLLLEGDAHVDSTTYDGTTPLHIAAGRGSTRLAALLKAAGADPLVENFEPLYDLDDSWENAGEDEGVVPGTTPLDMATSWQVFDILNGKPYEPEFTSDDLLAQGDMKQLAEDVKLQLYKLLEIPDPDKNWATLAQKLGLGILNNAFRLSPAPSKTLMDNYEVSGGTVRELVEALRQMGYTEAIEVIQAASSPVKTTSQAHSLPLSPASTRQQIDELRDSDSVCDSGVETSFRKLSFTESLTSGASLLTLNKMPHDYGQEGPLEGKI

For the molecule `Oc1cccc(O)c1`, the molecule was classed as inactive in experiment [1], in [2], in experiment [3], in experiment [4], in experiment [5] and in experiment [6]. Also, the outcome in experiment [7] is “inactive”; in [8], “inactive”; in experiment [9], “inactive”; in the experiment with MYC, MYC (gene 4609), “inactive”; in experiment [10] it was “inactive”; in [11], “inactive”. Besides, the call in experiment [12], in [13], in experiment [14], in [15], in experiment [16] and in experiment [17] was inactive. In [18], the molecule was called inactive.

In the case of `NC(=O)N(O)[C@@H]1C=C[C@H](Oc2cccc(Oc3ccc(F)cc3)c2)C1`, the AC50 (as a rule, the concentration at which the activity in the assay is half-maximal) was 38.6 µM (active) in [1]; 35.5 µM (active) in experiment [3]; 76.6 µM (active) in [5]; 36.4 µM (active) in experiment [6]; 50 µM (active) in experiment [7]; 68 µM (active) in experiment [8]. Moreover, the concentration at half-maximal activity (AC50) in [9] was 64.8 µM (active); in the experiment with MYC, MYC (gene 4609) it was 72.7 µM (active); in experiment [10], 85.9 µM (active); in experiment [11] it was 5.31 µM (active); in experiment [12] it was 74.4 µM (active); in experiment [15] it was 50 µM (active). Further, in experiment [17], the AC50 is 81.9 µM (active). Also, the outcome in experiment [2], in experiment [4], in experiment [13], in experiment [14], in [16] and in [18] was inactive.

Turning to `CC1=C(/C=C/C(C)=C/C=C/C(C)=C/C(=O)O)C(C)(C)CCC1`, the molecule was called inactive in [1], in experiment [5], in experiment [6], in experiment [7], in experiment [8] and in experiment [9]. Besides, the molecule was classed as inactive in [12], in experiment [13] and in [14]. Further, the AC50 was 10.2 µM (active) in experiment [3]; 22.7 µM (active) in the experiment with MYC, MYC (gene 4609); 18 µM (active) in experiment [10]; 9 µM (active) in experiment [11]; 33.8 µM (active) in experiment [15]; 11 µM (active) in experiment [16]. The AC50 in experiment [17] is 20.4 µM (active); in [18] it was 1.09 µM (active).

For `c1ccc2cc3c(ccc4ccccc43)cc2c1`, the molecule was classed as inactive in experiment [1], in experiment [3], in experiment [5], in experiment [9], in [10] and in experiment [13]. The molecule was classed as inactive in [14], in experiment [16], in experiment [17] and in experiment [18]. Also, the AC50 in experiment [2] was 9.75 µM (active); in experiment [4], 5.58 µM (active); in [6], 12.7 µM (active); in experiment [7] it was 7.72 µM (active); in experiment [8] it was 15 µM (active); in the experiment with MYC, MYC (gene 4609) it was 13.4 µM (active). Besides, the AC50 in experiment [11] is 12.1 µM (active); in experiment [15], 22.9 µM (active).
